Consider twelve sequences from article PMC5700166.

Experiment in all cases: protein-binding microarray (PBM); PBM: ~300 nM protein, 6 mM HEPES pH 7.8, 80 mM KCl, 0.5 mM EDTA, 0.5 mM EGTA, 6% glycerol, 35 ng/ul poly-dIdC, 1% milk, 1 h, room temperature; Ap Aiptasia and Nv Nematostella (sea anemones) / Co Capsaspora / Aq Amphimedon (sponge) / Dm Drosophila / Hu human; RHD is the Rel homology domain; high values mean tight binding
Conditions in all cases: dsDNA, one strand shown

In test [1] the target is T1, GST-Ap-NF-kB RHD (Exaiptasia pallida (Aiptasia), UniProt A0A913YAJ5 2-422).
T1 sequence: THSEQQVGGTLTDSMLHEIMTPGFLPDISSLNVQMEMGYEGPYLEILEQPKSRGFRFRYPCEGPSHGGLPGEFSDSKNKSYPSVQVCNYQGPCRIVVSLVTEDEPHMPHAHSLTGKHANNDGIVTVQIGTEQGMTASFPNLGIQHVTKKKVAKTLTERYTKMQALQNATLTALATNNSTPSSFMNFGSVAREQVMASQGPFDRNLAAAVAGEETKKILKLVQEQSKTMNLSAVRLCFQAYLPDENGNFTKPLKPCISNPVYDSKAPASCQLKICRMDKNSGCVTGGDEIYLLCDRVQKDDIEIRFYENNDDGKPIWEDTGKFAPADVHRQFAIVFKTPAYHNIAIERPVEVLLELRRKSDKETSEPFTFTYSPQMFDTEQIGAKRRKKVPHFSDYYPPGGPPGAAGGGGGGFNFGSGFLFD

In test [2] the target is T2, GST-Nv-NF-kB (Cys allele) (Nematostella vectensis, UniProt E5G601 2-411).
T2 sequence: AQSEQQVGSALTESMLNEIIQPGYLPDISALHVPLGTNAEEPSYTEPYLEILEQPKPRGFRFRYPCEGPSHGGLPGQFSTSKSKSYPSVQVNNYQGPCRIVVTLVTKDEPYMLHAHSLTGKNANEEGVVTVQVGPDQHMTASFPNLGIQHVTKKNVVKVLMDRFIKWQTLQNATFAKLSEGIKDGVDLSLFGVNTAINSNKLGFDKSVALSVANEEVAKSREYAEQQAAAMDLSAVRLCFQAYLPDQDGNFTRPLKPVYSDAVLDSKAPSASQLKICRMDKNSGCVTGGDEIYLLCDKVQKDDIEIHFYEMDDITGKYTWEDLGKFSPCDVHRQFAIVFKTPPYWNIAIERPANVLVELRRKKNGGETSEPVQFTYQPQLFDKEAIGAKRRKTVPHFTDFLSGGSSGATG

The target in test [3] is T3, GST-Co-NF-kB (Capsaspora owczarzaki, UniProt F1ARL5 200-546).
T3 sequence: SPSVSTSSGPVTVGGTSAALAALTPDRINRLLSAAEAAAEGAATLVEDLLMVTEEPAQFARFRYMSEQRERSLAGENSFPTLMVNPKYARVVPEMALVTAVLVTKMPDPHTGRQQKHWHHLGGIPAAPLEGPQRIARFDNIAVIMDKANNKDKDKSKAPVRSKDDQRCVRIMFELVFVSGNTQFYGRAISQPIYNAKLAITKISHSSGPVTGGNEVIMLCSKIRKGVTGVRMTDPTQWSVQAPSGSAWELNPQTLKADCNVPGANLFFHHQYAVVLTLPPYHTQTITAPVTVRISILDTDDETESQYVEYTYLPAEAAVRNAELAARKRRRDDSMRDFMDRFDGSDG

Test [4] has as its target T4, GST-Dm-Relish (Drosophila melanogaster, UniProt Q94527 99-473).
T4 sequence: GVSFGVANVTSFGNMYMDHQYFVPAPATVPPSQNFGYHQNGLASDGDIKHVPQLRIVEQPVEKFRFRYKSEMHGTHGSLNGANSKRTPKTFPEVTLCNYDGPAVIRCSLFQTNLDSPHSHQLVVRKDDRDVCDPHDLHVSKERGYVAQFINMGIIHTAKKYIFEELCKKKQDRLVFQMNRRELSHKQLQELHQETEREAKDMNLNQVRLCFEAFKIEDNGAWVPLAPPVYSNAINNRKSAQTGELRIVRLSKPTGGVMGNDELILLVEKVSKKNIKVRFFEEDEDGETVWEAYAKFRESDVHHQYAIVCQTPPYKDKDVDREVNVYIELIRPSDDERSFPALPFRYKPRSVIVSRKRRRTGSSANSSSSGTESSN

Test [5] addresses T5, GST-Aq-NF-kB (Amphimedon queenslandica, UniProt A9Y5G7 2-389).
T5 sequence: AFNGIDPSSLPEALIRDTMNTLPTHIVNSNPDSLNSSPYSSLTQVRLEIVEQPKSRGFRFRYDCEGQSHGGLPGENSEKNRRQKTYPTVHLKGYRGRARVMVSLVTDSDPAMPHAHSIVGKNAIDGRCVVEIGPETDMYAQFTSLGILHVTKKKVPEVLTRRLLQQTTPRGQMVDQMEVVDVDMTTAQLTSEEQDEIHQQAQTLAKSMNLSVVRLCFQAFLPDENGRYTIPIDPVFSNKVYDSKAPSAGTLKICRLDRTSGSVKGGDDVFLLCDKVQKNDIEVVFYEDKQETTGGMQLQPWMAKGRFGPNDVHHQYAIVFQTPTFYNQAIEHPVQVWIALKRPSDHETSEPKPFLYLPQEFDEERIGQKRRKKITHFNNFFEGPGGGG

For test [6], the target named is GST-Hu-p50 (Homo sapiens, UniProt P19838 7-356).
GST-Hu-p50, sequence (P19838 7-356): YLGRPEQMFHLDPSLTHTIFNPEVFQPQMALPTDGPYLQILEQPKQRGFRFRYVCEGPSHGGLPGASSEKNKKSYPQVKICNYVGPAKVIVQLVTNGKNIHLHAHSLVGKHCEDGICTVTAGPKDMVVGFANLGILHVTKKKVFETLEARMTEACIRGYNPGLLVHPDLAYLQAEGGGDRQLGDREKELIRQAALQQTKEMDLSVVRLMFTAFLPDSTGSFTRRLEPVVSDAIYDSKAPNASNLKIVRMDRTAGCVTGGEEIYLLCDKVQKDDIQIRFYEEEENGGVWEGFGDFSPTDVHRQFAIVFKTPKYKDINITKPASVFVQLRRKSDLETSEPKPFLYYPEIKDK

Take “CCGATTAACATCAAGGGGGGACTTGATGTTAATCGGGTCTTGATTCGCTTGACGCTGCTG”: the binding signal is 4.76 z-score in test [1]; 5.56 z-score in test [2]; 5.68 z-score in test [3]; 5.09 z-score in test [4]; 5.14 z-score in test [5]; 5.19 z-score in test [6].
Take “CCGATTAACATCAAGAGTCCCCCTGATGTTAATCGGGTCTTGATTCGCTTGACGCTGCTG”: the binding signal is 7.54 z-score in test [1]; 5.23 z-score in test [2]; 5.05 z-score in test [3]; 5.74 z-score in test [4]; 5.26 z-score in test [5]; 5.46 z-score in test [6].
Take “CCGATTAACATCAAAATACCCCTTGATGTTAATCGGGTCTTGATTCGCTTGACGCTGCTG”: the binding signal worked out at 6.2 z-score in test [1]; 6.38 z-score in test [2]; 4.02 z-score in test [3]; 5.65 z-score in test [4]; 6.58 z-score in test [5]; 6.17 z-score in test [6].
With “CCGATTAACATCAGGGGATATAATGATGTTAATCGGGTCTTGATTCGCTTGACGCTGCTG”, the binding signal was found to be 5.05 z-score in test [1]; 4.66 z-score in test [2]; 4.01 z-score in test [3]; 3.82 z-score in test [4]; 3.39 z-score in test [5]; 4.28 z-score in test [6].
Regarding “CCGATTAACATCACTAAACCCCCTGATGTTAATCGGGTCTTGATTCGCTTGACGCTGCTG”, the binding signal stood at 6.72 z-score in test [1]; 4.83 z-score in test [2]; 3.32 z-score in test [3]; 7.51 z-score in test [4]; 4.92 z-score in test [5]; 6.25 z-score in test [6].
Consider “CCGATTAACATCAAACAGTCCCCTGATGTTAATCGGGTCTTGATTCGCTTGACGCTGCTG”, for which the binding signal in test [1] is 5.58 z-score; in test [2], 5.6 z-score; in test [3], 2.54 z-score; in test [4], 3.49 z-score; in test [5], 5.66 z-score; in test [6], 4.54 z-score.
In the case of “CCGATTAACATCAAAAAACCCCATGATGTTAATCGGGTCTTGATTCGCTTGACGCTGCTG”, the binding signal in test [1] came to 6.53 z-score; in test [2] it was 7.08 z-score; in test [3] it was 2.59 z-score; in test [4], 9.52 z-score; in test [5], 6.77 z-score; in test [6], 6.62 z-score.
For “CCGATTAACATCAAATACCCCCCTGATGTTAATCGGGTCTTGATTCGCTTGACGCTGCTG”, the binding signal in test [1] was found to be 7.87 z-score; in test [2] it was 5.54 z-score; in test [3], 6.37 z-score; in test [4], 6.76 z-score; in test [5], 6.24 z-score; in test [6], 5.42 z-score.
For “CCGATTAACATCAGGGGGGATACTGATGTTAATCGGGTCTTGATTCGCTTGACGCTGCTG”, the binding signal in test [1] was found to be 6.78 z-score; in test [2], 4.85 z-score; in test [3], 6.57 z-score; in test [4] it was 5.55 z-score; in test [5], 4.94 z-score; in test [6], 5.66 z-score.
Regarding “CCGATTAACATCAGGATATCCCCTGATGTTAATCGGGTCTTGATTCGCTTGACGCTGCTG”, the binding signal in test [1] came to 8.1 z-score; in test [2], 7.01 z-score; in test [3] it was 3.66 z-score; in test [4], 7.25 z-score; in test [5], 7.17 z-score; in test [6] it was 5.46 z-score.
In the case of “CCGATTAACATCAGGGGGAGTACTGATGTTAATCGGGTCTTGATTCGCTTGACGCTGCTG”, the binding signal was 6.52 z-score in test [1]; 4.73 z-score in test [2]; 5.82 z-score in test [3]; 9.03 z-score in test [4]; 6.58 z-score in test [5]; 5.94 z-score in test [6].
On to “CCGATTAACATCAGGGGGAGTTATGATGTTAATCGGGTCTTGATTCGCTTGACGCTGCTG”, for which the binding signal in test [1] turned out to be 6.7 z-score; in test [2], 5.95 z-score; in test [3] it was 7.05 z-score; in test [4], 5.28 z-score; in test [5] it was 6.18 z-score; in test [6], 6.55 z-score.
